About 2,600 (16%) of roughly 16,000 compounds were called active. Inconclusive results (about 20%) are left out. These entries were drawn from the full list. A number with no mark means an inactive call. Calls come from the whole dose curve; as a rule, active = well fitted curve in the direction sought with a large enough effect; inconclusive = small, poorly fitted or top-dose-only effect, or effect the other way; inactive = no such curve, though single readings can be large or run the other way.
molecular target: Cytochrome P450 2D6 (Homo sapiens) (UniProt P10635); experiment: Cytochrome panel assay with activity outcomes; conditions: recombinant CYP, pro-luciferin dealkylation, luminescence, p450-cyp2d6; series mostly up to 57.1 µM; activity, negative = inhibition: at the top concentration
Sequence (P10635 whole entry, looked up): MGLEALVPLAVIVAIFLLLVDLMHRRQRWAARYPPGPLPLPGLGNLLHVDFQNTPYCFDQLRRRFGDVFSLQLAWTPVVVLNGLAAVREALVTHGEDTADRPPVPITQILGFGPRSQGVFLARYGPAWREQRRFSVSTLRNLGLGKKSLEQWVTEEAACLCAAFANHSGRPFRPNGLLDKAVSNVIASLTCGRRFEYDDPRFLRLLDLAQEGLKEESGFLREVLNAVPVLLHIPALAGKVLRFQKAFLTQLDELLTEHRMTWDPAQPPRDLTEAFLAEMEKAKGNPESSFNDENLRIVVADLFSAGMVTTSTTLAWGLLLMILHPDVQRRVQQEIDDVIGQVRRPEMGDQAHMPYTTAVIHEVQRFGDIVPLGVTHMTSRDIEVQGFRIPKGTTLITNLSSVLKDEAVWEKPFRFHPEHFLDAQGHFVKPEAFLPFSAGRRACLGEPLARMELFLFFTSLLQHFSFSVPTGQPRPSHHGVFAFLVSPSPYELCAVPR
% is set by controls: 0 for no effect and ±100 for the full control effect.

Compound | activity, negative = inhibition | AC50
CC1CCN(CC(=O)N2c3ccccc3Sc3cc4ccccc4cc32)CC1 | – | 3.98 µM (active)
O=C(c1cnccn1)N1CCC2(CCN(Cc3nccs3)CC2)CC1 | -16.7% | –
CCOC(=O)N/N=C1/C[C@@H](O)[C@@H](O)[C@@H]2[C@@H]3C(=O)N([C@@H](C)c4ccccc4)C(=O)[C@H]3CC[C@H]12 | 18.4% [at 11.4 µM] | –
O=C(COc1ccc([N+](=O)[O-])cc1)NN=C1CCCC1 | -17.7% | –
Cc1cnc(CNc2ccnc(-c3ccccc3C)n2)cn1 | -8.97% | –
O[C@@H](COc1cccc2ccccc12)CN1CCOCC1 | -5.64% [at 11.4 µM] | –
CSc1nc2cc(S(=O)(=O)N3CCCCC3)ccc2s1 | 11.3% [at 11.4 µM] | –
COc1ccc(-c2nc3cnc(N4CCN(C)CC4)nc3n(Cc3cccs3)c2=O)cc1 | 4.42% | –
O=C(NCC1CCCO1)/C(=C\c1ccco1)NC(=O)c1ccccc1 (centres undefined) | 3.99% | –
COC(=O)c1ccc(NC(=O)c2cc3sccc3n2C)cc1 | -8.69% | –
CCn1c(-c2ccoc2C)n[nH]c1=S | 4.15% | –
CCN(CC)CCn1c(=S)[nH]c2cc3c(cc2c1=O)OCO3 | – | 0.631 µM (active)
c1cncc(-c2cncnc2-n2ccnc2)c1 | -0.954% | –
CC1(C)CC(=O)C2=C(C1)Nc1cc3c(cc1C2c1ccc(F)cc1)OCO3 (centres undefined) | – | 7.08 µM (active)
N=C1SCC(=O)N1c1nc(-c2ccccc2)cs1 | 7.13% | –
CC(C)SC(=N)N | -10% | –
Oc1ccc(Br)cc1CNn1cnnc1 | 22.7% | –
O=C(N/N=C/c1c[nH]c2ccccc12)c1cc(-c2ccc(-c3ccccc3)cc2)n[nH]1 | -8.44% | –
C/C(=N\[N+](C)(C)C)c1ccc(C)c(C)c1 | -19.6% [at 11.4 µM] | –
COc1ccccc1CN1CC2(CCN(C(=O)c3cnccn3)CC2)C1 | 10.3% | –
CC(C)c1nc2ccccn2c1NC1CCCCC1 | – | 3.16 µM (active)
CNc1nc(-c2ccccc2OC)nc2ccccc12 | – | 20 µM (active)
N#Cc1nc(-c2cccs2)oc1NCc1ccccc1 | – | 4.47 µM (active)
O=C(N/N=C/c1ccco1)c1ccc(Br)o1 | 13.5% | –
O=C1NCCc2c1[nH]c1ccccc21 | -6% | –

Compound | activity, negative = inhibition | AC50
O=c1c(CCc2ccccc2)nc2cnc(Oc3cccc(Cl)c3)nc2n1C[C@H]1CCCO1 | -3.35% | –
O=C(NCCO)c1cc2c(s1)CCC2 | 23.4% | –
CCN1C(=O)/C(=C2\SC(=S)N(CCCOC)C2=O)c2ccccc21 | -10.4% | –
Cc1ccccc1S(=O)(=O)O[C@@H]1NS(=O)(=O)c2ccccc21 | 6.51% [at 11.4 µM] | –
Cc1ccc(CNC(=O)C2CC(c3ccccc3[N+](=O)[O-])=NO2)o1 (centres undefined) | -26.5% | –
Cc1ccc(Sc2nc(-c3ccccc3)ccc2C#N)cc1 | 14.4% | –
CC(=O)Nc1c(I)c(C(=O)N[C@H]2[C@@H](O)[C@H](O)[C@H](CO)O[C@@H]2O)c(I)c(N(C)C(C)=O)c1I | 6% [at 25.6 µM] | –
C[C@H]1CCCC=CC2C[C@H](OC(=O)CN(C)C)C[C@@H]2[C@@H](O)/C=C\C(=O)O1 (some centres undefined) | 9.34% [at 11.4 µM] | –
CC[C@](N)(CCC(=O)O)C(=O)O | -1.06% | –
C=CCNC(=O)c1ccccc1Cl | -3% | –
O=CN1CCN(C[C@H](O)CN2CCCCC2)CC1 | 9.19% [at 11.4 µM] | –
Cc1sc(NC(=O)c2ccccc2)c(C(=O)NCCN(C)C)c1C | – | 14.1 µM (active)
c1ccc(SC(Sc2ccccc2)c2ccc3c(c2)OCO3)cc1 | – | 3.16 µM (active)
COc1cc(/C=C2/C(=N)N3OC(C)=CC3=NC2=O)ccc1OCCOc1ccc(C)cc1 | -28.9% | –
Cc1cc(NC(=O)CCCC(=O)OCC(F)(F)C(F)F)cc(C)c1C(=O)O | 12.6% | –
O=C(Cn1cccc1)NC1CCCCCC1 | 5.48% | –
CCc1ccccc1NC(=O)CSc1nc(-c2ccccc2)nn1C(=O)c1cccc([N+](=O)[O-])c1 | – | 10 µM (active)
Cc1cc([N+](=O)[O-])c(C)c(Br)c1C | -1.18% [at 11.4 µM] | –
OC[C@@H]1O[C@@H](n2cnc3cncnc32)[C@@H](O)[C@H]1O | -2.03% | –
CCN1C(=O)[C@H]2[C@H]3[C@H](O)[C@H](O)C/C(=N/O[C@@H](C)c4cn([C@H]5COC[C@H]5O)nn4)[C@@H]3CC[C@@H]2C1=O | -1.04% [at 11.4 µM] | –
Nc1c(-c2ccccc2)cnn1-c1cccc([N+](=O)[O-])c1 | -16.5% | –
CC1CC2(CCCCC2)N2C(=O)C(=O)c3cccc1c32 (centres undefined) | – | 7.94 µM (active)
COc1cccc2c1OC1(C)CC2/C(=C(\C)O)C(=O)N1 (centres undefined) | 7.2% | –
COc1ccc(-n2c(-c3cnccn3)n[nH]c2=S)cc1 | -9.31% | –
CCC(=O)N(Cc1ccco1)c1nc(-c2ccccc2)cs1 | -25% | –

Compound | activity, negative = inhibition | AC50
COC(=O)[C@@]1(Cc2ccc(OC)cc2)[C@H]2c3cc(C(=O)N4CCCC4)n(CCc4c[nH]c5ccc(O)cc45)c3C[C@H]2CN1C(=O)c1ccccc1 | 4.23% | –
N#Cc1ccc(Oc2nc(C(N)=O)cc(-c3ccccc3)n2)cc1 | -4.01% | –
C[C@H]1CC[C@H]2C(=O)N[C@H](Cc3ccccc3)C(=O)N2[C@@H]1c1ccccc1 | -17.6% [at 11.4 µM] | –
O=C1C2C3C=CC([C@@H]2C(=O)N1C1CCCCC1)[C@H]1C(=O)N(C2CCCCC2)C(=O)C31 (some centres undefined) | -12.1% | –
Cc1cccc(C)c1NC(=O)C(NC=O)c1ccccc1Cl (centres undefined) | -25.5% | –
CCN1C(=O)CC(N2CCN(CC(=O)NC(C)C)CC2)C1=O (centres undefined) | 22.1% | –
CC(=O)N1CCC2(CC1)CCN(C(=O)Nc1cccc(F)c1)CC2 | – | 3.16 µM (active)
COCCN1C(=O)c2ccccc2C(C(=O)Nc2ccc3c(c2)OCCO3)C1c1ccc(F)cc1 (centres undefined) | -15.1% | –
CCOC(=O)c1nnn(-c2nonc2N)c1-c1ccccc1 | 5.69% | –
Cc1cc(=O)oc2cc(O)c(CN(C)CC(=O)O)cc12 | -1.55% [at 11.4 µM] | –
CCNc1ncc2nc(-c3ccccc3)c(=O)n(CCc3ccccc3)c2n1 | – | 10 µM (active)
O=C(Nc1ccc(OC(=O)c2cccnc2)cc1)c1cccnc1 | -9.94% | –
Cc1cccc(CNc2cc(-c3ccc(C(=O)N(C)C)cc3)ncn2)c1 | -3% | –
CS(=O)(=O)Nc1cccc(-c2nc(Nc3ccncc3)c3ccccc3n2)c1 | – | 20 µM (active)
CC(C)CCn1nnnc1C(c1ccc(F)cc1)N1CCN(C(=O)c2ccco2)CC1 (centres undefined) | – | 14.1 µM (active)
COC(=O)N1CCC[C@@]2(CCN(c3ncccn3)C2)C1 | – | inactive
CN(C)c1ccc(-c2cc(N(C)Cc3ccco3)ncn2)cc1 | – | 7.94 µM (active)
COc1ccc(C(=O)COC(=O)c2ccc(NC(=O)c3ccccc3)cc2)cc1 | 0.145% | –
COc1ccc2c(c1)OC1=C(C(=O)CCC1)C2C1=C(O)CCCC1=O (centres undefined) | -11.1% | –
O=c1[nH]c(=O)c2nc3ccccc3nc2[nH]1 | 9.16% | –
CCC(CC)c1nnc(NC(=O)COc2ccc3c(C)cc(=O)oc3c2)s1 | -16.1% | –
CCOC(=O)CSc1nc(-c2ccccc2)nc2ccccc12 | -8.14% | –
CCNc1ncc2nc(CCc3ccccc3)c(=O)n(Cc3cccc(OC)c3)c2n1 | -14.3% | –
COc1ccccc1CNS(=O)(=O)c1ccc2[nH]cc(C(=O)O)c(=O)c2c1 | 11.4% | –
CC(C)N(CCNC(=O)C1CCN(S(=O)(=O)N2CCOCC2)CC1)Cc1ccccc1 | -20.1% | –

Compound | activity, negative = inhibition | AC50
Cc1cc2nc([C@H](C)C(=O)c3ccc(Cl)cc3)c(=O)[nH]c2cc1C | -4.99% [at 11.4 µM] | –
COc1ccc(-c2nc3cnc(N4CCOCC4)nc3n(C[C@H]3CCCO3)c2=O)cc1 | 1.59% | –
Cc1ccccc1-c1nc(-n2ccnc2)c2ccccc2n1 | – | 15.8 µM (active)
CS(=O)(=O)N1CCC2(CC1)CN(C(=O)Nc1ccccc1)C2 | 7.91% | –
Cc1cc2ccccc2n1CCNC(=O)c1ccccc1 | – | 2.51 µM (active)
C[C@@H](C(=O)Nc1ccc2ccccc2c1)[C@@H]1C[C@@]1(C)[C@@H](NC(=O)c1ccncc1Cl)c1ccccc1 | – | 12.6 µM (active)
COc1ccc(F)cc1S(=O)(=O)NC(Cc1ccccc1)C(N)=O (centres undefined) | -23% | –
COc1cccc(-c2nc(NC3CC3)c3ccccc3n2)c1 | – | 7.94 µM (active)
Cc1ccc2cn[nH]c2c1NC(=S)NC(=O)c1ccccc1 | -0.296% | –
Cc1noc(C)c1C(=O)N1CCC2(CCN(C(=O)NC(C)C)CC2)CC1 | 11.3% | –
COc1ccc(CNc2nc3nc4c(c(=O)n3[nH]2)CCC4)cc1 | 3.53% | –
CCOc1ccc(N2C(=O)/C(=C/c3cccs3)N(CC(=O)OC)C2=S)cc1 | -8.94% | –
CCn1c(SCC(=O)Nc2sc3c(c2C(N)=O)CCC(C)C3)nnc1-c1ccco1 (centres undefined) | 6.66% | –
Cc1nc2cnc(Oc3ccccc3)nc2n(-c2ccccc2)c1=O | -12.4% | –
COc1ccc(NC(=O)N2CCCC3(CCN(C(=O)c4cccc(F)c4)CC3)C2)cc1 | 1.41% | –
COc1cccc(-c2cc(C(F)(F)F)nc(N3CCN(c4ccccc4)CC3)n2)c1 | -13.2% | –
Cc1cc(C(F)(F)F)n2nc(-c3cnn(C)c3C(F)(F)F)cc2n1 | 5.93% | –
NC(=S)Nc1cc2ccccc2c2ccccc12 | – | 28.2 µM (active)
CSCC[C@@H]1NC(=O)C/C=C\[C@@H](C)COC(=O)[C@H](C)COC1=O | 10.5% [at 11.4 µM] | –
c1ccc(-n2cnc3cc(NCc4cccs4)ccc32)cc1 | – | 1.12 µM (active)
O=S(=O)(O)c1cc(N=[N+]([O-])c2cc(S(=O)(=O)O)c3ccccc3c2)cc2ccccc12 | -20.1% [at 11.4 µM] | –
COC(=O)[C@@H]1CC[C@H](C)[C@@H](c2ccc(C)cc2)N1C(=O)c1ccc(/C=N\OC[C@@H](C)[C@H](OCc2ccccc2)C(C)C)cc1 | – | 3.98 µM (active)
CC(C)(C)c1ccc(OCC(=O)NNC(=O)Cc2cccs2)cc1 | -9.25% | –
O=P(O)(O)CCP(=O)(c1ccccc1)c1ccccc1 | 14.9% | –
